Measured values published in PubChem BioAssay.
Calls of active or inactive are those of the source. Cut-off read from the data, not from the text of the source, unless noted: active = parasite load remaining mostly below about 12% (no sharp cut-off); inactive = mostly above about 10%.

Columns and labels:
[1] = hESC survival regulators, cell-based (AID 493140; call rule not given here;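 note: cells exposed to compounds for four days before counting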); conditions: human embryonic stem cell survival screen; stronger effect = higher value
[2] = liver-stage malaria parasite growth inhibition, primary screen, cell-based, HepG2, luciferase luminescence, HepG2 viability (AID 624349);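 note: 100% = mean of DMSO negative control wells on the same plate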; conditions: P. berghei liver stage in HepG2, luciferase luminescence, concentration not given here; parasite load remaining: stronger effect = lower value; viability: measured here: HepG2 viability without parasites
[3] = sensitizers of A549 cells to miR-34 induction, primary screen, imaging, A549 dox-inducible miR-34, nuclei and caspase counts (AID 1347080;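 active = compounds whose cell count with miR-34 switched on is under 0.7 times the count with it off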); conditions: A549 miR-34 inducible, Hoechst nuclei count, 48 h
[4] = survival rescue of mitochondrial mutant cells in low glucose, primary screen, MELAS cybrids, Rieske KO mouse fibroblasts, CellTiter-Glo (AID 1508586;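 active = mean z-score across replicates of 1.96 or higher in either the MELAS or the Rieske mutant cell line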;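 note: z relative to plate mean and SD of compound and empty wells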)

SMILES: CC(=O)N(CC(C)C(=O)O)c1c(I)cc(I)c(N)c1I (centres undefined)
- survival [1]: 3.33 (inactive)
- parasite load remaining [2]: 76.2% (inactive)
- viability [2]: 95.9%
- fold change ([3]; stronger effect = lower value, cell number ratio, induced over uninduced): 0.901 (inactive)
- fold change ([3]; measured here: relative caspase fold change +Dox/-Dox): 1.42
- cell count ([3]; measured here: total cells with miR-34 induction, stronger effect = lower value): 9460
- cell count ([3]; measured here: total cells without miR-34 induction): 10500
- z-score ([4]; MELAS cybrid survival, CellTiter-Glo 48 h, stronger effect = higher value): 0.846 (inactive)
- z-score ([4]; Rieske KO mouse fibroblast survival, CellTiter-Glo 72 h): 0.109
